Experimental data reported in PubChem BioAssay (EPA / NIEHS).
Results filed as inconclusive are left out. Calls of active or inactive are those of the source. The calls were made as follows, unless noted: active = hit-call score of the fitted dose curve at least 0.9, where 1 is the maximum; inconclusive = response in the unintended direction; inactive = score below 0.9.

Columns and labels:
[1] = molecular target: Bile acid receptor (Homo sapiens) (UniProt Q96RI1); experiment: ATG_FXR_TRANS: Attagene TRANS-FACTORIAL HepG2 Assay for Farnesoid X Receptor (FXR) (AID 2282979); settings: HepG2 Attagene TRANS FXR-GAL4 reporter transcription;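 also: hits raise reporter mRNA above DMSO so AC50 marks FXR activation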
Method in brief: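 HepG2 cells were transiently transfected with GAL4-UAS reporters driven by chimeric NR-Gal4 proteins and dosed for 24 h. Reporter mRNA was quantified by RT-PCR, fluorescent labelling, HpaI digestion and capillary electrophoresis, with gain of signal scored versus DMSO.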

[2] = molecular target: Oxysterols receptor LXR-alpha (Homo sapiens) (UniProt Q13133); experiment: ATG_LXRa_TRANS: Attagene TRANS-FACTORIAL HepG2 Assay for human Liver X Receptor alpha (LXRa) (AID 2282980); settings: HepG2 Attagene TRANS reporter, LXRa transactivation
Method in brief: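 HepG2 cells transiently transfected with GAL4-UAS reporter units for chimeric NR-Gal4 proteins, exposed to chemicals for 24 h. Reporter mRNA quantified by RT-PCR and capillary electrophoresis; gain of signal fitted relative to DMSO.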

[3] = molecular target: Oxysterols receptor LXR-beta (Homo sapiens) (UniProt P55055); experiment: ATG_LXRb_TRANS: Attagene TRANS-FACTORIAL HepG2 Assay for human Liver X Receptor beta (LXRb) (AID 2282981); settings: HepG2 Attagene TRANS GAL4-LXRb reporter, mRNA
Method in brief: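 HepG2 cells transiently transfected with GAL4-UAS reporter units for chimeric NR-Gal4 proteins, dosed for 24 h. Reporter transcripts measured by RT-PCR and capillary electrophoresis; gain-of-signal fitting relative to DMSO.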

[4] = molecular target: Hepatocyte nuclear factor 4-alpha (Homo sapiens) (UniProt P41235); experiment: ATG_HNF4a_TRANS: Attagene TRANS-FACTORIAL HepG2 Assay for human Hepatocyte Nuclear Factor 4 alpha (HNF4a) (AID 2282982); settings: HepG2 HNF4a transactivation reporter, mRNA readout
Method in brief: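 HepG2 cells transiently transfected with HNF4a-Gal4 chimera and GAL4-UAS reporter units, dosed for 24 h. Reporter mRNA measured by RT-PCR, fluorescent primer extension and capillary electrophoresis; gain-of-signal fitted relative to DMSO.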

[5] = ATG_M_06_TRANS: Attagene TRANS-FACTORIAL HepG2 Assay for M06 Transcription Factor (Internal Marker) (AID 2282983); settings: HepG2 Attagene TRANS M06 internal marker reporter;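 also: reporter transcript level by RT-PCR then capillary electrophoresis fluorescence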
Method in brief: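 HepG2 cells transiently transfected with GAL4-UAS multiple reporter units, dosed 24 h. Reporter RNA reverse-transcribed, PCR-amplified, 6-FAM-labeled, HpaI-digested and quantified by capillary electrophoresis; this internal-marker signal fitted upward relative to DMSO.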

[6] = ATG_M_32_TRANS: Attagene TRANS-FACTORIAL HepG2 Assay for M32 Transcription Factor (Internal Marker) (AID 2282984); settings: HepG2 Attagene TRANS M32 internal marker reporter;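 as to outcome: transcript level of a background control reporter unit measured by RT-PCR and capillary electrophoresis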
Method in brief: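 HepG2 cells transiently transfected with GAL4-UAS reporter units, dosed for 24 hours. Reporter mRNA quantified by RT-PCR, 6-FAM labelling, HpaI digestion and capillary electrophoresis; internal-marker signal fitted upward relative to DMSO.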

[7] = molecular target: Nuclear receptor subfamily 4 group A member 2 (Homo sapiens) (UniProt P43354); experiment: ATG_NURR1_TRANS: Attagene TRANS-FACTORIAL HepG2 Assay for human Nuclear Receptor Related Protein 1 (NURR1) (AID 2282985); settings: HepG2 Attagene TRANS reporter, mRNA readout
Method in brief: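 HepG2 cells transiently transfected with NURR1-Gal4 chimera and GAL4-UAS reporter units; after 24 hr compound exposure, reporter mRNA quantified by RT-PCR and capillary electrophoresis; gain of signal fitted against DMSO.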

[8] = molecular target: Transcriptional activator Myb (Homo sapiens) (UniProt P10242); experiment: ATG_Myb_CIS: Attagene CIS-FACTORIAL HepG2 Assay for human Myeloblastosis (Myb) Proto-Oncogene Transcription Factor (AID 2282986; active = hit-call score of the fitted dose curve at least 0.9, where 1 is the maximum; inactive = score below 0.9); settings: HepG2 Attagene CIS-FACTORIAL Myb reporter transcription; actives raise or lower the signal
Method in brief: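 Steps: transfect HepG2 with cis-regulated reporter units; dose with chemical for 24 h; isolate RNA, reverse-transcribe, PCR-amplify and FAM-label reporter sequences; digest with HpaI; resolve by capillary electrophoresis. Activity fitted in both directions relative to DMSO.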

[9] = molecular target: Nuclear respiratory factor 1 (Homo sapiens) (UniProt Q16656); experiment: ATG_NRF1_CIS: Attagene CIS-FACTORIAL HepG2 Assay for human Nuclear Respiratory Factor 1 (NRF1) Orphan Gene (AID 2282987; active = hit-call score of the fitted dose curve at least 0.9, where 1 is the maximum; inactive = score below 0.9); settings: HepG2 NRF1 cis-element reporter, Attagene multiplex; actives raise or lower the signal
Method in brief: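 Fluorescence intensity of labelled reporter cDNA fragments, resolved by capillary electrophoresis, served as readout for NRF1 cis-element activity. Transiently transfected HepG2 cells were dosed for 24 hours; activity in either direction was fitted against DMSO negative control.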

Oxysterols receptor LXR-alpha (Homo sapiens), sequence (Q13133 whole entry, looked up, the tested form may be a part): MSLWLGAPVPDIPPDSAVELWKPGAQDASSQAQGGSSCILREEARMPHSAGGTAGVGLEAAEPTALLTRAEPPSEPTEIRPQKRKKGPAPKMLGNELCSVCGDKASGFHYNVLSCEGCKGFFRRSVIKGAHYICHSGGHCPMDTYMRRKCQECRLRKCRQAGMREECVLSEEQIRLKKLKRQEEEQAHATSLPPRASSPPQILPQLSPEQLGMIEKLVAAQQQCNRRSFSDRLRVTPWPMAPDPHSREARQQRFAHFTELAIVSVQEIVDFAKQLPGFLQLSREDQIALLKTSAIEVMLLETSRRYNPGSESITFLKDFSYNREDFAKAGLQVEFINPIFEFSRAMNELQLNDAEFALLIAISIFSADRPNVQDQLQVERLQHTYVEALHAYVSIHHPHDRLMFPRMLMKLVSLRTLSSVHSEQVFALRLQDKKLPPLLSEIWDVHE
Nuclear respiratory factor 1 (Homo sapiens), sequence (Q16656 whole entry, looked up, the tested form may be a part): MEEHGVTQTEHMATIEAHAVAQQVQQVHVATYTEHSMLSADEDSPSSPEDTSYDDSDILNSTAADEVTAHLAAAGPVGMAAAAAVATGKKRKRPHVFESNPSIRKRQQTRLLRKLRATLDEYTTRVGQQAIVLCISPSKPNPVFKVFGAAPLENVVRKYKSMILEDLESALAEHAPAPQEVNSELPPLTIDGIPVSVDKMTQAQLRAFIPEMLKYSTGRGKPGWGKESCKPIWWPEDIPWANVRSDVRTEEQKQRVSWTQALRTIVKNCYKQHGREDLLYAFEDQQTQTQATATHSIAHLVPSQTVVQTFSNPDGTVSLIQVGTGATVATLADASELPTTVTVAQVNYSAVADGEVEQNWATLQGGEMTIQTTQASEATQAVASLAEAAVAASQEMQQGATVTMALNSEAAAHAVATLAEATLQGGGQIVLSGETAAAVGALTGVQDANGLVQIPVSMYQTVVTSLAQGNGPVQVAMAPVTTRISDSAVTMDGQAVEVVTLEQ
Hepatocyte nuclear factor 4-alpha (Homo sapiens), sequence (P41235 whole entry, looked up, the tested form may be a part): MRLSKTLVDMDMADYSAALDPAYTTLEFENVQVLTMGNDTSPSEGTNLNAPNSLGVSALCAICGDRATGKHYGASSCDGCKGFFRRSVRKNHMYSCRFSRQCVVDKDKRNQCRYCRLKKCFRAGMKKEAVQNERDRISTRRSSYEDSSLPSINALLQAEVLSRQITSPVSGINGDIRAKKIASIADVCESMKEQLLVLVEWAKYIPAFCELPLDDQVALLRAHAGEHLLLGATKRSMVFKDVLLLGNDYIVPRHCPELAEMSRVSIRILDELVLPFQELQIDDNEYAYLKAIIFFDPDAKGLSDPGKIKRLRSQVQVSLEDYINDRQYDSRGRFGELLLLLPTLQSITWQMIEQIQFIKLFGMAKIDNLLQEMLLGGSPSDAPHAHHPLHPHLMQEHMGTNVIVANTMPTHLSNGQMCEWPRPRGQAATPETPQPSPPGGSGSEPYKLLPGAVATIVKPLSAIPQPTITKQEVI
Transcriptional activator Myb (Homo sapiens), sequence (P10242 whole entry, looked up): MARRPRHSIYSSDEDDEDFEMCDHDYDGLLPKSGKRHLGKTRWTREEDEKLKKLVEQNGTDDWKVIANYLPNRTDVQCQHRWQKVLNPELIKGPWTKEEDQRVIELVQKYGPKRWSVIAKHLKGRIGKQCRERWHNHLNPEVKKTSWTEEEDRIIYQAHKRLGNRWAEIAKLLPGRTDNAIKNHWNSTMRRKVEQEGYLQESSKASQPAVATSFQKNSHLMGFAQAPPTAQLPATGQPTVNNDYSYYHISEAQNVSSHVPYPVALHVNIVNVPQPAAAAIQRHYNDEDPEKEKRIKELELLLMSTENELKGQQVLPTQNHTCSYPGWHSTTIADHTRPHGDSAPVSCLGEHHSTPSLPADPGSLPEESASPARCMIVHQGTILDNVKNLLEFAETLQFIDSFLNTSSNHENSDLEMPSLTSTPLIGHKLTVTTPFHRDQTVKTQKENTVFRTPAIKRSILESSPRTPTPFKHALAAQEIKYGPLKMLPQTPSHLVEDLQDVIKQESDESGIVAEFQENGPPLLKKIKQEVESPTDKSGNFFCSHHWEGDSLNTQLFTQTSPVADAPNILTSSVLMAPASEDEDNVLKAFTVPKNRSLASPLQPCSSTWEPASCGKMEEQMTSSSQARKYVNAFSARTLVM
Nuclear receptor subfamily 4 group A member 2 (Homo sapiens), sequence (P43354 whole entry, looked up, the tested form may be a part): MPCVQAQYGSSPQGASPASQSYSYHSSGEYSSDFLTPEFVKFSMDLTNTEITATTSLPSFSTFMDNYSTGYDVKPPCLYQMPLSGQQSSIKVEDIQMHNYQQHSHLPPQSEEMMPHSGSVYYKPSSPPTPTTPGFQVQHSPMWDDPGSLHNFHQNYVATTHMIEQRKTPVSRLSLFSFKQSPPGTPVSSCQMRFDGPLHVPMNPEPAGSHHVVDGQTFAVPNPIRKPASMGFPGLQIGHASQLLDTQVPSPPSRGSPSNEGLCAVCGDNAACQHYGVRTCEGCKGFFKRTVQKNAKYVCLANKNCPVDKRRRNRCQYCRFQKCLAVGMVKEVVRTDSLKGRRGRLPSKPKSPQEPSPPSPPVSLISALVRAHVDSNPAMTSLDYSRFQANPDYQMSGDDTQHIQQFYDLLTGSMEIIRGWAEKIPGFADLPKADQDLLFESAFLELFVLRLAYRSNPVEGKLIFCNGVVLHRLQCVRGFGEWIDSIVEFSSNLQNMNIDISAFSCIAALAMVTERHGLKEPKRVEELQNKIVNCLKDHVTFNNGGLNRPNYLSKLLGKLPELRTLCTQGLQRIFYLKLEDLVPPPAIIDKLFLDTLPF
Bile acid receptor (Homo sapiens), sequence (Q96RI1 whole entry, looked up, the tested form may be a part): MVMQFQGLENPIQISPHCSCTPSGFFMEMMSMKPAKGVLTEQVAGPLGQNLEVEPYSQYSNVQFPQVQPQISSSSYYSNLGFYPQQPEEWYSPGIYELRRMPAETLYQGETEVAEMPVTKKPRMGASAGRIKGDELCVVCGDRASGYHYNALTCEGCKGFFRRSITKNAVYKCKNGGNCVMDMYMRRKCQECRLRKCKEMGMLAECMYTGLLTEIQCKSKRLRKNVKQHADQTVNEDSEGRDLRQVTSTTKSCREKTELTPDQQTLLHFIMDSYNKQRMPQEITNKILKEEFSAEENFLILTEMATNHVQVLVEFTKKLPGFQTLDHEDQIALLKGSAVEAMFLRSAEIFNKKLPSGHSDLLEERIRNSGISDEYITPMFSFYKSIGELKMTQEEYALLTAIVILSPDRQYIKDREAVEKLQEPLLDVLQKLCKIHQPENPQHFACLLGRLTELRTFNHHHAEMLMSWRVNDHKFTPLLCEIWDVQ
Oxysterols receptor LXR-beta (Homo sapiens), sequence (P55055 whole entry, looked up, the tested form may be a part): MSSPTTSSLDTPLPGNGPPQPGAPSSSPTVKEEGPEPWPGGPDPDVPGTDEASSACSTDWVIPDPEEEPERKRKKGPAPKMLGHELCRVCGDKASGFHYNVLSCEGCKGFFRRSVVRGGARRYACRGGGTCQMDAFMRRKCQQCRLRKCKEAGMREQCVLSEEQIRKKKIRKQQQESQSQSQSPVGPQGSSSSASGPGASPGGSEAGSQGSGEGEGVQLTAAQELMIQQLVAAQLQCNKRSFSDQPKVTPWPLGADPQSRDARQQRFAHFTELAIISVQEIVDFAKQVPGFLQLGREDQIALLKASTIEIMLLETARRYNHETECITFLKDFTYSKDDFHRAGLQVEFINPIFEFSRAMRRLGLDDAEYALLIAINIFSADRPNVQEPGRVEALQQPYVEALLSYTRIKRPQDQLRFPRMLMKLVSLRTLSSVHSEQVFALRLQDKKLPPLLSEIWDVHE

SMILES	outcome [1]	outcome [2]	outcome [3]	outcome [4]	outcome [5]	outcome [6]	outcome [7]	outcome [8]	outcome [9]	AC50 [3]	AC50 [4]	AC50 [6]	AC50 [7]	AC50 [1]
O=C(O)CCC(F)(F)C(F)(F)C(F)(F)C(F)(F)C(F)(F)F	inactive	inactive	inactive	inactive	inactive	inactive	inactive	inactive	inactive					
CCCCCCCCCCCCCC[n+]1ccccc1	inactive	inactive							inactive	53.6 µM (active)	100 µM (active)	47 µM (active)	9.84 µM (active)	
O=C(O)CN(CCCN(CC(=O)O)CC(=O)O)CC(=O)O	inactive	inactive	inactive	inactive	inactive		inactive		inactive					
CC1COCc2cc3c(cc21)C(C)(C)C(C)C3(C)C (configuration not stated)	inactive	inactive	inactive		inactive		inactive		inactive					
Brc1ccc(Oc2ccc(Br)cc2Br)cc1	inactive	inactive	inactive		inactive		inactive	inactive	inactive					
O=P(O)(O)CCC(F)(F)C(F)(F)C(F)(F)C(F)(F)C(F)(F)C(F)(F)C(F)(F)C(F)(F)F	inactive	inactive	inactive	inactive	inactive	inactive	inactive	inactive	inactive					
OCCN1CN(CCO)CN(CCO)C1	inactive	inactive	inactive	inactive		inactive		inactive	inactive					
CCCCCCCCCCCCCCCCCC[N+](C)(C)Cc1ccccc1	inactive	inactive	inactive		inactive		inactive		inactive		50 µM (active)			
O=C(Nc1ccc(Cl)c(Cl)c1)c1cc(Cl)cc(Cl)c1O		inactive	inactive		inactive		inactive	inactive	inactive					3.82 µM (active)
O=C(F)C(F)(F)C(F)(F)C(F)(F)C(F)F	inactive	inactive	inactive		inactive	inactive	inactive		inactive					
CC(=O)Nc1ccc(S(N)(=O)=O)cc1	inactive	inactive	inactive		inactive	inactive		inactive	inactive					
CC1CNCC(C)O1 (configuration not stated)	inactive	inactive	inactive		inactive	inactive		inactive	inactive					
FC1(F)C=CC(F)(F)C1(F)F	inactive	inactive					inactive	inactive	inactive					
